# From PubChem BioAssay AID624048 (National Center for Advancing Translational Sciences (NCATS), 2012)
# Records with an inconclusive call do not appear. Calls of active or inactive are those of the source. The call rests on the fitted dose curve; in most records, active means well fitted inhibition curve with a large enough effect; inconclusive means small, poorly fitted or top-dose-only effect; inactive means no such curve, though single readings can be large or run the other way.
# Target: Dual specificity protein kinase CLK2 (Homo sapiens) (UniProt P49760)
# Sequence (P49760 whole entry, looked up): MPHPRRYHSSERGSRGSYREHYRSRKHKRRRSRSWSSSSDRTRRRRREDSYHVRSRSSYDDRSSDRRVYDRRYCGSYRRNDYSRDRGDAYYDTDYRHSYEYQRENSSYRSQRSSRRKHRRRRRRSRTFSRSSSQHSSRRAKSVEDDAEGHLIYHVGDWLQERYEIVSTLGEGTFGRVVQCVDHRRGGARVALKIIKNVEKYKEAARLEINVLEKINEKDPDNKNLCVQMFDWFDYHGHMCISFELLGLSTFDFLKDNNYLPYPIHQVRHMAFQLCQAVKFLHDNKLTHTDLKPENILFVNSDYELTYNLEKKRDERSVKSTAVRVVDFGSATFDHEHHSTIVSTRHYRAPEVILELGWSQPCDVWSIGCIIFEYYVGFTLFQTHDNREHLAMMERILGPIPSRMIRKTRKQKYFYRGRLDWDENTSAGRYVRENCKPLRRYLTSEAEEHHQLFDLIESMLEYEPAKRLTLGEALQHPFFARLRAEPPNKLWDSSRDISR
# Assay: Reaction Biology data for inhibitors of CLK2: Probe SAR
# Settings: Reaction Biology CLK2 kinase assay, 10 uM ATP; series mostly up to 10 µM; activity change, negative = inhibition: at the top concentration
# From the text: Alternative splicing of pre-mRNAs plays a major role in the regulation of eukaryotic gene expression. Alternative splicing is now thought to be one of the primary reasons for the complexity of higher organisms leading to an average of three protein isoforms per gene. Aberrant splicing can lead to a number of diseases and is known to play a role in rare genetic diseases such as progeria syndrome. Hutchinson-Gilford Progeria Syndrome (HGPS) is a pediatric premature aging disease caused by a spontaneous mutation in the lamin A/C (LMNA) gene due to a single point mutation in the lamin A gene effecting 1 in 4 million people. To identify both specific splicing modulators of the lamin A gene as well as general splicing modulators, a cell-based HTS assay was developed using a minigene reporter system (AIDs, 1459 & 1487). […] This AID summarizes the characterization of lead compounds in Clk2. NIH Molecular Libraries Probe Production Centers Network [MLPCN] NIH Chemical Genomics Center [NCGC] MLPCN Grant: MH084827 Assay Submitter (PI): Tom Misteli
# Compound IC50s were determined at Reaction Biology (http://www.reactionbiology.com) with ten concentration points starting at 10 uM in the assay using a 3-fold dilution series. The control compound staurosporine was also tested in the 10-dose IC50 mode with the same 3-fold serial dilution, again starting at 10 uM. All kinase reactions were performed using 10 uM ATP in the assay. 100% activity was taken from kinase reactions with DMSO alone (the vehicle used for compound stock solutions).
SMILES,Potency,"activity change, negative = inhibition"
COc1ccc(-c2ccnc(NCc3ccc(Cl)cc3)n2)cc1,1090 nM (active),
c1cncc(CNc2nccc(-c3ccc4[nH]ncc4c3)n2)c1,462 nM (active),
FC(F)(F)c1cccc(Nc2nccc(-c3ccc4c(c3)OCO4)n2)c1,52.1 nM (active),
Clc1ccc(CNc2nccc(-c3ccc4c(c3)OCCO4)n2)cc1Cl,39.1 nM (active),
Cc1c(-c2ccnc(NCc3ccc(Cl)cc3)n2)sc(=O)n1C,700 nM (active),
Clc1ccc(CNc2nccc(-c3ccc4[nH]ncc4c3)n2)cc1Cl,190 nM (active),
Clc1cc(Cl)cc(CNc2nccc(-c3ccc4c(c3)OCO4)n2)c1,23.4 nM (active),
c1cncc(CNc2nccc(-c3ccc4c(c3)OCO4)n2)c1,59.8 nM (active),
Brc1cc(Br)cc(CNc2nccc(-c3ccc4c(c3)OCO4)n2)c1,41.4 nM (active),
Clc1ccc(CNc2ccnc(-c3ccc4c(c3)OCO4)n2)cc1Cl,,-27.8% (inactive)
Cc1c(-c2ccnc(NCc3cccnc3)n2)sc(=O)n1C,576 nM (active),
Cc1nc(CN(C)c2ncnc3ccc(-c4ccc5[nH]ncc5c4)cc23)cs1,160 nM (active),
Clc1ccc(CNc2ncncc2-c2ccc3c(c2)OCO3)cc1Cl,1560 nM (active),
c1cncc(CNc2ncncc2-c2ccc3c(c2)OCO3)c1,,-42.4% (inactive)
Clc1ccc(CNc2nccc(-c3ccc4cn[nH]c4c3)n2)cc1Cl,429 nM (active),
c1cc(-c2ccc3c(c2)OCO3)nc(Nc2ccc3c(c2)OCO3)n1,259 nM (active),

SMILES,Potency,"activity change, negative = inhibition"
COc1cccc(-c2ccnc(NCc3ccc(Cl)cc3)n2)c1,,-39.2% (inactive)
Clc1ccc(CNc2nccc(-c3ccc4c(c3)OCO4)n2)cc1Cl,20.4 nM (active),
c1nc(NCC2CCCO2)c2cc(-c3ccc4c(c3)OCO4)ccc2n1 (stereo unspecified),358 nM (active),
O=[N+]([O-])c1cc(Nc2nccc(-c3ccc4c(c3)OCO4)n2)cc(C(F)(F)F)c1,39.8 nM (active),
COc1cccc(-c2ccnc(NCc3ccc(Cl)c(Cl)c3)n2)c1,,-45.2% (inactive)
Clc1ccc(Nc2nccc(-c3ccc4c(c3)OCO4)n2)cc1,,-45% (inactive)
FC(F)(F)c1cc(Br)cc(Nc2nccc(-c3ccc4c(c3)OCO4)n2)c1,344 nM (active),
Brc1ccc(CNc2nccc(-c3ccc4c(c3)OCO4)n2)cc1Br,29.6 nM (active),
COc1ccc(-c2ccnc(NCc3ccc(Cl)c(Cl)c3)n2)cc1OC,,-20.3% (inactive)
Cc1nc(CNc2ncnc3ccc(-c4ccc5c(c4)OCO5)cc23)cs1,187 nM (active),
COc1ccc(-c2ccnc(NCc3ccc(Cl)c(Cl)c3)n2)cc1,409 nM (active),
c1cncc(CNc2ccnc(-c3ccc4[nH]ncc4c3)n2)c1,665 nM (active),
c1cncc(CNc2ccnc(-c3ccc4cn[nH]c4c3)n2)c1,1900 nM (active),
Clc1cc(Cl)cc(CNc2ncncc2-c2ccc3c(c2)OCO3)c1,231 nM (active),
Cc1nc(CN(C)c2ncnc3ccc(-c4ccc5c(c4)OCO5)cc23)cs1,44.8 nM (active),
